Results with a measured potency or affinity are listed apart. Inconclusive results are not listed. The source made the active and inactive calls. Unless noted, the rule behind the calls is not given here.
What was measured:
[1] = cytotoxicity in PAX8-dependent RMG-1 cells, dose response, cell-based, cherry-pick (AID 687029;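 active = signal drop whose fitted half-maximal concentration is at most twice the top valid dose, in every test run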;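 note: cells exposed to compound for 96 hours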)
[2] = cytotoxicity in IOSE-T80 ovarian epithelial cells, dose response, selectivity assay for PAX8 inhibitor project, cell-based, cherry-pick (AID 687032;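 active = fitted half-maximal concentration for viability loss no higher than twice the top valid dose, in every repeat run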;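 note: cells exposed to compound for 96 h before reading; 0% = neutral control wells and -100% = 2 µM mitoxantrone kill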)
[3] = inhibitors of CMV-promoter luciferase reporter, dose response, counter-screen for Pax8 inhibitor project, cell-based, HEK293, luminescence, dry powder (AID 743020;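 active = signal-lowering compounds whose fitted half-maximal concentration is at or below twice the top tested dose in every run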;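 note: HEK293 cells stably expressing the CMV luciferase reporter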)
[4] = non-specific cell cytotoxicity, dose response, cytotoxicity control for PAX8 inhibitor project, plate reader, dry powder samples (AID 743021)
[5] = IGROV1 ovarian cancer cell cytotoxicity, dose response, PAX8 inhibitor project, plate reader, dry powder samples (AID 743043);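 note: more negative means fewer viable cells or more cytotoxicity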
[6] = NIH:OVCAR-3 ovarian cancer cell cytotoxicity, dose response, PAX8 inhibitor project, plate reader, dry powder samples (AID 743044); settings: max activity: at 35 µM, active compounds read low unless noted
[7] = IOSE-T80 ovarian epithelial cell cytotoxicity, dose response, cytotoxicity control for PAX8 inhibitor project, plate reader, dry powder samples (AID 743045);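 note: 0% = neutral control median and -100% = positive control median; more negative values mean more cell killing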
[8] = A2780 ovarian cancer cell cytotoxicity, dose response, cytotoxicity control, plate reader, dry powder samples (AID 743046);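 note: 0% = neutral control wells and -100% = cytotoxic reference compound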
[9] = cytotoxicity in OVCAR8 ovarian cancer cells, dose response, PAX8 project, cell-based, plate reader, dry powder samples (AID 743197)

Measured: max activity

Cc1ccc(S(=O)(=O)N(C)C[C@@H]2Oc3c(NC(=O)c4ccc(-c5nccs5)cc4)cccc3C(=O)N([C@@H](C)CO)C[C@@H]2C)cc1
inactive: [1] | [2] | [3] | [4] | [5] | [6] 61.7% [at 0.26 µM, active compounds read low] | [7] | [8] | [9]

O=C(Nc1ccc(C(F)(F)F)cc1)N1C[C@@H]2N[C@H](C1)C2c1ccc(-c2ccccc2)cc1 (stereo partly specified)
inactive: [1] | [2] | [3] | [4] | [5] | [6] 13.9% [at 0.26 µM, active compounds read low] | [7] | [8] | [9]

C[C@@H]1CN([C@@H](C)CO)C(=O)Cc2cc(NC(=O)Nc3ccc(C(F)(F)F)cc3)ccc2O[C@H]1CN(C)S(=O)(=O)c1ccc(F)cc1
inactive: [1] | [2] | [3] | [4] | [5] | [6] 16.6% [at 1 µM, active compounds read low] | [7] | [8] | [9]

C[C@H](CO)N1C[C@H](C)[C@H](CN(C)S(=O)(=O)c2cccs2)OCCCC[C@H](C)Oc2ccc(NC(=O)NC3CCCCC3)cc2C1=O
inactive: [1] | [2] | [3] | [4] | [5] | [6] 9.21% [at 0.26 µM, active compounds read low] | [7] | [8] | [9]

C[C@@H]1CN([C@@H](C)CO)S(=O)(=O)c2ccc(C#Cc3ccccc3F)cc2O[C@H]1CN(C)CC1CCOCC1
inactive: [1] | [2] | [3] | [4] | [5] | [6] -11.1% [at 8 µM, active compounds read low] | [7] | [8] | [9]

CN1C[C@@H]2[C@H](c3ccccc31)[C@H](CO)N2Cc1ccccc1Cl
inactive: [1] | [2] | [3] | [4] | [5] | [6] 22.5% | [7] | [8] | [9]

C[C@@H]1CCCCO[C@H](CN(C)C(=O)Nc2ccc(F)cc2)[C@@H](C)CN([C@@H](C)CO)C(=O)c2cc(NC(=O)Nc3ccc(C(F)(F)F)cc3)ccc2O1
inactive: [1] | [2] | [3] | [4] | [5] | [6] 19.8% [at 0.26 µM, active compounds read low] | [7] | [8] | [9]

C[C@@H]1CCCCO[C@@H](CN(C)CC2CCCCC2)[C@@H](C)CN([C@@H](C)CO)C(=O)c2cc(NC(=O)Nc3ccc(C(F)(F)F)cc3)ccc2O1
inactive: [1] | [2] | [3] | [4] | [5] | [6] 17.1% [at 0.5 µM, active compounds read low] | [7] | [8] | [9]

C[C@H](CO)N1C[C@H](C)[C@H](CN(C)Cc2ccc3c(c2)OCO3)Oc2ccc(NC(=O)Nc3cccc4ccccc34)cc2C1=O
inactive: [1] | [2] | [3] | [4] | [5] | [6] 49.4% [at 4.2 µM, active compounds read low] | [7] | [8] | [9]

C[C@@H]1CN([C@@H](C)CO)C(=O)Cc2cc(NC(=O)Nc3ccc(C(F)(F)F)cc3)ccc2O[C@H]1CN(C)Cc1ccc(Cl)c(Cl)c1
inactive: [1] | [2] | [3] | [4] | [5] | [6] 9.21% [at 0.26 µM, active compounds read low] | [7] | [8] | [9]

C[C@@H]1CCCCO[C@H](CN(C)S(=O)(=O)c2ccc(Cl)cc2)[C@@H](C)CN([C@@H](C)CO)C(=O)c2cc(NC(=O)Nc3ccc(C(F)(F)F)cc3)ccc2O1
inactive: [1] | [2] | [3] | [4] | [5] | [6] 9.63% [at 2.1 µM, active compounds read low] | [7] | [8] | [9]

C[C@@H]1CN([C@@H](C)CO)C(=O)c2cc(N(C)C)ccc2O[C@@H]1CN(C)Cc1ccc(Oc2ccccc2)cc1
inactive: [1] | [2] | [3] | [4] | [5] | [6] -18.3% | [7] | [8] | [9]

C[C@@H]1CN([C@H](C)CO)C(=O)c2cc(NC(=O)c3ccncc3)ccc2O[C@@H](C)CCCCO[C@H]1CN(C)Cc1ccc(C(F)(F)F)cc1
inactive: [1] | [2] | [3] | [4] | [5] | [6] 14.3% [at 0.5 µM, active compounds read low] | [7] | [8] | [9]

COc1cccc(-c2ccc3c(c2)[C@@H]2[C@@H](CCN2C(=O)NC2CCCCC2)[C@H](CO)N3C)c1
inactive: [1] | [2] | [3] | [4] | [5] | [6] -16.7% [at 2.1 µM, active compounds read low] | [7] | [8] | [9]

Cc1ccc(S(=O)(=O)Nc2ccc3c(c2)C(=O)N([C@H](C)CO)C[C@H](C)[C@H](CN(C)C(=O)c2ccccc2)OCCCC[C@H](C)O3)cc1
inactive: [1] | [2] | [3] | [4] | [5] | [6] -23.6% | [7] | [8] | [9]

CO[C@H]1CN(C)C(=O)c2cc(NC(=O)c3nc4ccccc4s3)ccc2OC[C@H](C)N(Cc2cccnc2)C[C@H]1C
inactive: [1] | [2] | [3] | [4] | [5] | [6] 15.1% [at 0.26 µM, active compounds read low] | [7] | [8] | [9]

C[C@@H]1CN([C@H](C)CO)C(=O)c2c(c3ccccc3n2C)-c2ccccc2CO[C@@H]1CN(C)C
inactive: [1] | [2] | [3] | [4] | [5] | [6] 18.1% [at 0.5 µM, active compounds read low] | [7] | [8] | [9]

COc1ccc(NC(=O)Nc2ccc3c(c2)CC(=O)N([C@@H](C)CO)C[C@@H](C)[C@@H](CN(C)Cc2ccc(Oc4ccccc4)cc2)O3)cc1
inactive: [1] | [2] | [3] | [4] | [5] | [6] 14.4% [at 18 µM, active compounds read low] | [7] | [8] | [9]

COc1ccc(S(=O)(=O)N(C)C[C@H]2Oc3ccc(NC(=O)Nc4ccc(C(F)(F)F)cc4)cc3CC(=O)N([C@H](C)CO)C[C@@H]2C)cc1
inactive: [1] | [2] | [3] | [4] | [5] | [6] 26.7% [at 16 µM, active compounds read low] | [7] | [8] | [9]

C[C@@H]1CN([C@@H](C)CO)C(=O)c2cc(NC(=O)Nc3ccc4c(c3)OCO4)ccc2O[C@@H]1CN(C)C(=O)Nc1ccc(C(F)(F)F)cc1
inactive: [1] | [2] | [3] | [4] | [5] | [6] 51.3% [at 0.26 µM, active compounds read low] | [7] | [8] | [9]

C[C@@H]1CN([C@H](C)CO)C(=O)Cc2cc(NS(=O)(=O)c3ccccc3)ccc2O[C@@H]1CN(C)S(=O)(=O)c1ccc(Cl)cc1
inactive: [1] | [2] | [3] | [4] | [5] | [6] 47.5% | [7] | [8] | [9]

C[C@H]1CN([C@@H](C)CO)C(=O)Cc2cc(NC(=O)Nc3ccc(C(F)(F)F)cc3)ccc2O[C@H]1CN(C)C(=O)NC1CCCCC1
inactive: [1] | [2] | [3] | [4] | [5] | [6] 30.7% [at 1.1 µM, active compounds read low] | [7] | [8] | [9]

Cc1ccc(S(=O)(=O)N(C)C[C@@H]2OCCCC[C@H](C)Oc3ccc(NS(=O)(=O)c4ccc(Cl)cc4)cc3C(=O)N([C@H](C)CO)C[C@H]2C)cc1
inactive: [1] | [2] | [3] | [4] | [5] | [6] 19.8% [at 0.5 µM, active compounds read low] | [7] | [8] | [9]

COc1ccccc1-c1ccc2c(c1)O[C@H](CN(C)Cc1ccc3c(c1)OCO3)[C@H](C)CN([C@@H](C)CO)S2(=O)=O
inactive: [1] | [2] | [3] | [4] | [5] | [6] 20.4% [at 4.2 µM, active compounds read low] | [7] | [8] | [9]

C[C@H](CO)N1C[C@H](C)[C@@H](CN(C)C(=O)Nc2ccc(F)cc2)OCc2ccccc2-c2c(n(C)c3ccccc23)C1=O
inactive: [1] | [2] | [3] | [4] | [5] | [6] 31.5% | [7] | [8] | [9]

COc1ccc(S(=O)(=O)Nc2ccc3c(c2)CC(=O)N([C@@H](C)CO)C[C@@H](C)[C@H](CN(C)Cc2ccc(-c4ccccc4)cc2)O3)cc1
inactive: [1] | [2] | [3] | [4] | [5] | [6] 35.7% [at 1 µM, active compounds read low] | [7] | [8] | [9]

CCCC(=O)Nc1ccc2c(c1)C(=O)N(C)C[C@@H](OC)[C@H](C)CN(Cc1ccc(-c3ccccn3)cc1)[C@H](C)CO2
inactive: [1] | [2] | [3] | [4] | [5] | [6] 8.7% [at 0.5 µM, active compounds read low] | [7] | [8] | [9]

C[C@H]1CCCCO[C@@H](CN(C)C(=O)Nc2ccc(C(F)(F)F)cc2)[C@@H](C)CN([C@@H](C)CO)C(=O)c2cc(NS(=O)(=O)c3cn(C)cn3)ccc2O1
inactive: [1] | [2] | [3] | [4] | [5] | [6] -16.1% | [7] | [8] | [9]

C[C@H]1CCCCO[C@H](CN(C)Cc2ccc(Cl)c(Cl)c2)[C@@H](C)CN([C@@H](C)CO)C(=O)c2cc(NC(=O)Nc3ccc(F)cc3)ccc2O1
inactive: [1] | [2] | [3] | [4] | [5] | [6] -19.8% [at 0.26 µM, active compounds read low] | [7] | [8] | [9]
